About 2,000 (36%) of roughly 5,500 compounds were called active. Inconclusive results (about 18%) are left out. Cut-off read from the data, not from the text of the source: active = normalized growth mostly below about 0.91 (no sharp cut-off); inconclusive = no clear call, values can overlap the other calls; inactive = mostly above about 0.92. Some of the results follow.
Assay: chemical genetic growth profiling, strain panel (AID 1159580);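 note: tested at 20 µM; growth read once vehicle control cultures reached saturation at 30 °C; 1 = growth at the plate median or of vehicle wells; lower values mean less growth of the strain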
Conditions: growth OD

Measured: normalized growth

O=c1cccc2n1C[C@H]1CNCC2C1
inactive: S. cerevisiae deletion strains, locus YJR043C, strain POL32, active compounds read low 1.01 | S. cerevisiae deletion strains, locus YJR066W, strain TOR1, active compounds read low 0.988 | S. cerevisiae deletion strains, locus YKL009W, strain mrt4, active compounds read low 1.02 | S. cerevisiae deletion strains, locus YKL068W, active compounds read low 0.98 | S. cerevisiae deletion strains, locus YKL085W, strain MDH1 (second series), active compounds read low 1 | S. cerevisiae deletion strains, locus YKL085W, strain MDH1, active compounds read low 1 | S. cerevisiae deletion strains, locus YKL160W, strain elf1, active compounds read low 0.984 | S. cerevisiae deletion strains, locus YKR001C, strain vps1, active compounds read low 0.964 | S. cerevisiae deletion strains, locus YKR026C, strain gcn3, active compounds read low 0.994 | S. cerevisiae deletion strains, locus YKR091W, strain srl3, active compounds read low 1.01 | S. cerevisiae deletion strains, locus YLL001W, strain dnm1, active compounds read low 0.95 | S. cerevisiae deletion strains, locus YLL026W, active compounds read low 1.01 | S. cerevisiae deletion strains, locus YLL041C, strain sdh2, active compounds read low 0.998 | S. cerevisiae deletion strains, locus YLR027C, strain aat2, active compounds read low 1 | S. cerevisiae deletion strains, locus YLR039C, strain RIC1, active compounds read low 1.01 | S. cerevisiae deletion strains, locus YLR058C, strain SHM2, active compounds read low 1.01 | S. cerevisiae deletion strains, locus YLR102C, strain apc9, active compounds read low 0.985 | S. cerevisiae deletion strains, locus YLR113W, strain HOG1, active compounds read low 0.979 | S. cerevisiae deletion strains, locus YLR221C, strain rsa3, active compounds read low 0.971 | S. cerevisiae deletion strains, locus YLR258W, strain gsy2, active compounds read low 0.982 | S. cerevisiae deletion strains, locus YLR262C, strain YPT6 (second series), active compounds read low 0.998 | S. cerevisiae deletion strains, locus YLR262C, strain YPT6, active compounds read low 1.01 | S. cerevisiae deletion strains, locus YLR268W, strain sec22, active compounds read low 0.971 | S. cerevisiae deletion strains, locus YLR320W, strain mms22, active compounds read low 0.974 | S. cerevisiae deletion strains, locus YLR330W, strain CHS5, active compounds read low 0.989 | S. cerevisiae deletion strains, locus YLR342W, strain FKS1 (second series), active compounds read low 1.04 | S. cerevisiae deletion strains, locus YLR342W, strain FKS1, active compounds read low 1.01 | S. cerevisiae deletion strains, locus YLR357W, strain rsc2, active compounds read low 1.09 | S. cerevisiae deletion strains, locus YLR370C, strain arc18, active compounds read low 0.99 | S. cerevisiae deletion strains, locus YLR371W, strain rom2, active compounds read low 0.976 | S. cerevisiae deletion strains, locus YLR384C, strain iki3, active compounds read low 1 | S. cerevisiae deletion strains, locus YLR418C, strain cdc73, active compounds read low 1.03 | S. cerevisiae deletion strains, locus YML016C, strain PPZ1, active compounds read low 1.01 | S. cerevisiae deletion strains, locus YML032C, strain rad52, active compounds read low 1.01 | S. cerevisiae deletion strains, locus YML120C, strain ndi1, active compounds read low 0.993 | S. cerevisiae deletion strains, locus YML124C, strain tub3, active compounds read low 0.995 | S. cerevisiae deletion strains, locus YMR058W, strain fet3, active compounds read low 1.01 | S. cerevisiae deletion strains, locus YMR078C, strain ctf18, active compounds read low 0.984 | S. cerevisiae deletion strains, locus YMR125W, strain sto1, active compounds read low 0.992 | S. cerevisiae deletion strains, locus YMR129W, active compounds read low 1 | S. cerevisiae deletion strains, locus YMR205C, strain PFK2, active compounds read low 0.994 | S. cerevisiae deletion strains, locus YMR223W, strain ubp8, active compounds read low 1.01 | S. cerevisiae deletion strains, locus YMR231W, strain pep5, active compounds read low 1.01 | S. cerevisiae deletion strains, locus YMR263W, strain SAP30, active compounds read low 1 | S. cerevisiae deletion strains, locus YMR307W, strain GAS1, active compounds read low 1.07 | S. cerevisiae deletion strains, locus YNL067W, strain RPL9B, active compounds read low 1.01 | S. cerevisiae deletion strains, locus YNL071W, strain lat1, active compounds read low 1.01 | S. cerevisiae deletion strains, locus YNL153C, strain GIM3, active compounds read low 1.03 | S. cerevisiae deletion strains, locus YNL183C, strain NPR1, active compounds read low 0.987 | S. cerevisiae deletion strains, locus YNL209W, strain ssb2, active compounds read low 1.01 | S. cerevisiae deletion strains, locus YNL233W, strain BNI4, active compounds read low 1.03 | S. cerevisiae deletion strains, locus YNL248C, strain rpa49, active compounds read low 1.09 | S. cerevisiae deletion strains, locus YNL250W, strain rad50, active compounds read low 0.929 | S. cerevisiae deletion strains, locus YNL271C, strain bni1, active compounds read low 0.988 | S. cerevisiae deletion strains, locus YNL298W, strain CLA4, active compounds read low 1.01 | S. cerevisiae deletion strains, locus YNL307C, strain MCK1, active compounds read low 0.983 | S. cerevisiae deletion strains, locus YNL322C, strain KRE1 (second series), active compounds read low 1 | S. cerevisiae deletion strains, locus YNR049C, strain mso1, active compounds read low 1 | S. cerevisiae deletion strains, locus YNR052C, strain pop2, active compounds read low 1.01 | S. cerevisiae deletion strains, locus YOL006C, strain TOP1, active compounds read low 1.02 | S. cerevisiae deletion strains, locus YOL012C, strain htz1 1.03 | S. cerevisiae deletion strains, locus YOL147C, strain pex11, active compounds read low 0.998 | S. cerevisiae deletion strains, locus YOR001W, strain rrp6, active compounds read low 0.987 | S. cerevisiae deletion strains, locus YOR061W, strain CKA2, active compounds read low 1.01 | S. cerevisiae deletion strains, locus YOR069W, strain VPS5, active compounds read low 0.999 | S. cerevisiae deletion strains, locus YOR070C, strain gyp1, active compounds read low 0.998 | S. cerevisiae deletion strains, locus YOR080W, strain dia2, active compounds read low 1 | S. cerevisiae deletion strains, locus YOR083W, strain WHI5, active compounds read low 0.991 | S. cerevisiae deletion strains, locus YOR106W, strain vam3, active compounds read low 1.01 | S. cerevisiae deletion strains, locus YOR136W, strain idh2, active compounds read low 0.994 | S. cerevisiae deletion strains, locus YOR144C, strain elg1, active compounds read low 1 | S. cerevisiae deletion strains, locus YOR184W, strain ser1, active compounds read low 0.996 | S. cerevisiae deletion strains, locus YOR231W, strain MKK1, active compounds read low 1.02 | S. cerevisiae deletion strains, locus YOR265W, strain rbl2, active compounds read low 1.01 | S. cerevisiae deletion strains, locus YOR270C, strain vph1, active compounds read low 1.05 | S. cerevisiae deletion strains, locus YOR290C, strain snf2, active compounds read low 0.958 | S. cerevisiae deletion strains, locus YOR316C, strain cot1, active compounds read low 0.994 | S. cerevisiae deletion strains, locus YPL051W, strain arl3, active compounds read low 1 | S. cerevisiae deletion strains, locus YPL078C, strain atp4, active compounds read low 0.997 | S. cerevisiae deletion strains, locus YPL106C, strain sse1, active compounds read low 0.957 | S. cerevisiae deletion strains, locus YPL240C, strain hsp82, active compounds read low 0.993 | S. cerevisiae deletion strains, locus YPL241C, strain CIN2, active compounds read low 1 | S. cerevisiae deletion strains, locus YPL256C, strain CLN2, active compounds read low 1.07 | S. cerevisiae deletion strains, locus YPR119W, strain clb2, active compounds read low 0.981 | S. cerevisiae deletion strains, locus YPR141C, strain kar3, active compounds read low 0.982 | S. cerevisiae deletion strains, locus YPR163C, strain tif3, active compounds read low 0.993 | S. cerevisiae deletion strains, locus YPR167C, strain met16, active compounds read low 0.98 | S. cerevisiae deletion strains, strain wtn01, active compounds read low 0.958 | S. cerevisiae strains, strain wild type, active compounds read low 1.01

Source: PubChem BioAssay AID1159580 (chemical genetic matrix, 2015)
